This is a sample that favours compounds with a hit; in the whole collection about 4% have one here.
TRPM1 prom inh: inhibitors of MITF-driven TRPM1 promoter in melanoma cells; 0.83% of 330,000 active; inhibition, % at 12.5 µM; SK-MEL-5 TRPM1 promoter luciferase, 24 h;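 active means mean inhibition across replicates of 60% or more, whatever share of single replicates reaches that level; inconclusive means some that reach 60%, reason not given; inactive means mean inhibition across replicates below 60%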
TWEAK-Fn14 inh: TWEAK-Fn14 signaling inhibition. TWEAK-stimulated Fn14 reporter cells, luciferase luminescence, 8 h. inhibition, % at 10 µM. 2% of 360,000 active; in the data active means inhibition above about 50%
HIF-2a inh: inhibitors of HIF-2a; 0.72% of 360,000 active; inhibition, % at 18.8 µM; AID 624352; 786-0 RCC cells HIF-2a reporter, luciferase luminescence, overnight;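 active means inhibition of the luminescence signal of 40% or more relative to plate controls, in a single-dose primary screen at 18.75 µM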
TROY NFkB inh: inhibitors of TROY-dependent NF-kB signaling | 0.98% of 360,000 active | Q293 LMP1-TROYcd NF-kB luciferase reporter, 4 h | inhibition, % at 10 µM;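 active means compounds whose plate-normalised and pattern-corrected inhibition of the luciferase reporter signal at the single screening dose is 50% or more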
EBV LMP1 NFkB: inhibitors of Epstein-Barr LMP1-induced NF-kappaB reporter | inhibition, % at 12.5 µM | LMP1-induced NF-kappaB luciferase reporter cells, luminescence | 0.69% of 350,000 active; in the data active means inhibition above about 41%; inconclusive means no clear call, values can overlap the other calls
Peg3 prom inh: Peg3 promoter activity inhibition; HeLa PEG-Prom luciferase reporter, luminescence, overnight; inhibition, % at 20 µM; 1.7% of 360,000 active;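 active means inhibition of at least 50% at 20 µM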
Numbers stand for hits; 0 = inactive; ? = inconclusive; - = no result shown.

SMILES	TRPM1 prom inh	TWEAK-Fn14 inh	HIF-2a inh	TROY NFkB inh	EBV LMP1 NFkB	Peg3 prom inh
c1ccc2c(c1)oc1c(-c3ccc4nccn4c3)cccc12	-	0	0	0	-	0
COC(=O)c1cc(=O)nc(NN=C2CCCCC2)s1	-	0	0	0	-	0
Cc1nc(Nc2ccc3c(c2)OCCO3)c2oc3ccccc3c2n1	0	0	0	0	0	0
CCN(CC)c1ccc(S(=O)(=O)N2CCOCC2)cc1NC(=O)COC(=O)/C=C/c1ccc(C)o1	0	0	0	0	0	0
COc1cccc(NC(=O)CN(C)C(=O)c2cc(-c3ccccc3)nc3ccccc23)c1	0	0	0	0	0	0
O=C1/C(=C\c2cccc([N+](=O)[O-])c2O)SC(=S)N1Cc1ccccc1	0	69	0	0	0	56
COc1ccc(-c2cc(NC=O)c3ncc(-c4ccc(OC)c(OC)c4)n3c2)cc1OC	-	0	0	0	-	58
CCOC(=O)c1sc(NC(=O)CCCCCN2C(=O)c3cccc4cccc(c34)C2=O)nc1C	67	0	0	0	0	0
CSc1ncccc1C(=O)OCC(=O)c1cc(C)n(CC2CCCO2)c1C (stereo not given)	0	76	0	62	0	0
Cc1cccc(OCC(=O)Nc2ccc3c(c2)OCCO3)c1	0	0	0	0	0	0
CC(C)C[C@@H]1O[C@H](CCc2ccccc2)Cc2[nH]c(=S)[nH]c(=O)c21	-	0	0	0	-	-
CCOC(=O)c1ccccc1NC(=O)CSc1nc(N)cc(=O)[nH]1	0	0	0	0	0	0
CC1(C)CC(=O)C=C(c2cccc(OC(=O)c3ccc(-c4ccccc4)cc3)c2)C1=O	-	0	0	0	0	0
CC(C)(C)c1cc(CCC(=O)Nc2ccncc2)cc(C(C)(C)C)c1O	0	0	0	0	0	0
COc1cc(/C=N/NC(=O)COc2cccc(F)c2)ccc1OS(=O)(=O)c1ccc(C)cc1	0	51	0	0	0	0
O=C(COC(=O)c1ccc[nH]c1=O)Nc1cc(S(=O)(=O)N2CCCCCC2)ccc1Cl	0	0	0	0	0	0
CCCCc1c(C)c(C#N)c2[nH]c3ccccc3n2c1=O	0	0	0	52	0	0
O=C(Nc1nnc(SCC(=O)N2CCOCC2)s1)c1ccccc1	0	71	0	73	0	0
CC(=O)N1CCN(C(=O)CCCNC(=O)c2ccc(Cl)cc2)CC1	0	0	0	0	0	0
CCOc1ccccc1C(=O)N(Cc1ccccc1)Cc1cc2cc3c(cc2[nH]c1=O)OCCO3	0	0	0	0	0	61
COc1ccc2c(=O)cc(-c3ccncc3)oc2c1OC	0	0	0	0	0	89
CCCc1nnc(NC(=O)C(=O)NCCN(CC)CC)s1	0	0	0	54.1	0	0
COc1cccc(NC(=O)CSc2nc3c(sc4ccccc43)c(=O)n2CCN(C)C)c1	0	0	0	0	0	0
CCCCn1c(=N)n(CC(O)COc2ccc(C)cc2)c2ccccc21 (stereo not given)	0	0	0	0	0	72
COc1ccc(/C=N\NC(=O)c2sccc2C)cc1Cn1nc(C)cc1C	0	0	0	0	0	0
SMILES	TRPM1 prom inh	TWEAK-Fn14 inh	HIF-2a inh	TROY NFkB inh	EBV LMP1 NFkB	Peg3 prom inh
O=C(CN1C(=O)NC2(CCCC2)C1=O)NNC(=O)c1ccccc1F	0	0	0	0	0	0
C=CCn1cnc2c(c1=O)c1nc3ccccc3nc1n2/N=C/c1cccc(OC)c1OC	0	0	0	0	0	61.1
CCN(CC)S(=O)(=O)c1cccc(-c2nnc(SCCCC(=O)c3ccccc3)o2)c1	0	0	0	0	0	0
Oc1ccc(Br)cc1-c1nc2cnccn2c1NC1CCCC1	0	62	0	0	0	0
CC(Oc1cccc(Br)c1)C(=O)NNC(=O)c1ccccn1 (stereo not given)	82	0	0	0	0	0
Cc1ccc(/C=N/NC(=O)c2ccncc2)cc1	0	0	0	0	0	0
Cc1ccc(NC(=O)Cn2c(O)c(N=NC(N)=S)c3ccccc32)cc1	0	0	47	0	0	0
COc1ccc(/C=N\NC(=O)c2ccccc2OC)cc1COc1ccccc1C	0	0	0	0	0	0
COc1ccc(-n2cnc3c(cnn3CCC#N)c2=N)cc1	0	0	0	0	84.7	0
COc1ccc2[nH]c3nc(SCC(=O)NNC(=O)c4ccc(OC)c(OC)c4)nnc3c2c1	0	0	0	0	0	0
CC1(C)SC2c3ccccc3C(=O)N2[C@@H]1C(=O)O (stereo not given in full)	-	0	0	0	0	0
CC(C)CC(=O)Nc1ccc2oc(-c3ccncc3)nc2c1	0	0	0	0	0	0
CCOc1cc(C(=O)Nc2cc(C)ccn2)cc(OCC)c1OCC	0	0	0	0	0	0
CC(C)(C)[C@@H]1COC(=O)[C@H](Cc2ccc(F)cc2)CC/C=C\C[C@@H](CC(=O)N(CCO)Cc2ccccc2)C(=O)N1	0	0	0	0	0	0
C[C@H]1CN([C@@H](C)CO)C(=O)CCCn2cc(nn2)CO[C@@H]1CN(C)C(=O)CCC(F)(F)F	-	88.5	0	0	0	0
Cc1ccc(Cn2ccsc2=NC(=O)COC(=O)c2ccc(NC(=O)CC#N)cc2)cc1	0	0	0	0	0	0
COc1ccc(S(=O)(=O)NC(CC(=O)NCc2ccco2)C(C)C)cc1 (stereo not given)	0	0	0	0	84	0
CCN1C(c2ccccc2)C(C)C(=O)C(C)C1c1ccccc1 (stereo not given)	0	83.3	0	-	0	0
COc1ccc(NC(=O)CCNC(=O)c2ccco2)cc1Cl	0	0	0	0	0	0
CCNC(=S)Nc1sc2c(c1C#N)CCC(C)C2 (stereo not given)	0	0	0	0	59.4	0
COc1cccc(NC(=O)CSc2nc3c(sc4ccccc43)c(=O)n2CCCN2CCCC2)c1	98.2	0	0	0	0	94.3
CC1CCN(C(=O)COC(=O)c2cccs2)CC1	0	58	0	0	0	0
CC1(c2ccccc2)CC(C)(C)N2C(=O)/C(=C3\SC(=S)NC3=O)c3cccc1c32 (stereo not given)	0	70	0	61	0	0
O=C(Nc1ccc(CN2CCOCC2)cc1)c1ccc(-c2cccc(Cl)c2)o1	0	57	0	0	0	0
CC(C)(C)c1ccc(CC(=O)N2CCC2(C)C(=O)N2CCCCC2)cc1 (stereo not given)	-	0	0	0	-	0
SMILES	TRPM1 prom inh	TWEAK-Fn14 inh	HIF-2a inh	TROY NFkB inh	EBV LMP1 NFkB	Peg3 prom inh
CCc1nc2ccc(C(=O)NCCCn3ccnc3)cn2c1N(C)Cc1ccc(N(C)C)cc1	-	0	0	0	-	0
COc1cc(/C=N/NC(=O)c2cc(-c3ccc4c(c3)OCO4)n[nH]2)ccc1O	0	51.1	0	0	0	0
O=C(/C=C/c1ccncc1)c1ccc(NC(=O)c2ccccc2F)cc1	0	0	0	0	0	103
COc1ccc(CCN2CC(C(=O)Nc3cc(F)ccc3F)CC2=O)cc1OC (stereo not given)	0	0	0	0	0	0
Cc1ccc(NS(=O)(=O)c2ccc(Cl)c(C(=O)Nc3ccccc3-c3nc4ccccc4[nH]3)c2)cc1C	0	91	0	0	0	0
CCn1c(C)cc(C(=O)COC(=O)c2cccnc2SC)c1C	0	0	0	0	0	0
N#Cc1ccc(NC(=O)C2=COCCO2)cc1	0	0	0	0	0	0
